Results from PubChem BioAssay (NCI).
The panel holds about 83,000 compounds, 20% with a hit somewhere; the sample as a whole holds those more often.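 Percent growth is the endpoint: 0 to 100 indicates growth inhibition (40 means 60% inhibition), 0 means no net growth, and negative values indicate cell death.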 Values without a mark were called inactive. The source made the active and inactive calls. The calls were made as follows: active = growth percent below 10; inactive = the rest.

Experiments:
Assay in all cases: NCI-60 one-dose screen, 48 h (100 = growth as untreated, 0 = no growth, -100 = all killed)
Settings in all cases: 10 µM unless noted
DU-145 prostate = tested on: DU-145 prostate
K-562 leukemia = tested on: K-562 leukemia
MALME-3M melanoma = tested on: MALME-3M melanoma
MDA-MB-231 breast = tested on: MDA-MB-231 breast
RXF 393 renal = tested on: RXF 393 renal
SF-268 CNS = tested on: SF-268 CNS
SF-295 CNS = tested on: SF-295 CNS
SF-539 CNS = tested on: SF-539 CNS
UACC-257 melanoma = tested on: UACC-257 melanoma
M14 melanoma = tested on: M14 melanoma
HCT-15 colon = tested on: HCT-15 colon
HT29 colon = tested on: HT29 colon
SNB-75 CNS = tested on: SNB-75 CNS
SNB-19 CNS = tested on: SNB-19 CNS
U251 CNS = tested on: U251 CNS
PC-3 prostate = tested on: PC-3 prostate
SK-MEL-5 melanoma = tested on: SK-MEL-5 melanoma
UACC-62 melanoma = tested on: UACC-62 melanoma
LOX IMVI melanoma = tested on: LOX IMVI melanoma
SK-MEL-28 melanoma = tested on: SK-MEL-28 melanoma

Structure (SMILES) | growth (DU-145 prostate) | growth (K-562 leukemia) | growth (MALME-3M melanoma) | growth (MDA-MB-231 breast) | growth (RXF 393 renal) | growth (SF-268 CNS) | growth (SF-295 CNS) | growth (SF-539 CNS) | growth (UACC-257 melanoma) | growth (M14 melanoma) | growth (HCT-15 colon) | growth (HT29 colon) | growth (SNB-75 CNS) | growth (SNB-19 CNS) | growth (U251 CNS) | growth (PC-3 prostate) | growth (SK-MEL-5 melanoma) | growth (UACC-62 melanoma) | growth (LOX IMVI melanoma) | growth (SK-MEL-28 melanoma)
COC(=O)/C(CCC=C(C)C)=C1\[C@@H](OC(C)=O)C[C@@]2(C)[C@H]1CC(=O)[C@H]1[C@@]3(C)CCC(N4CCCC4)[C@@H](C)[C@@H]3CC[C@@]12C (stereo not given in full) | 101% | 12.5% | 100% | 130% | 98.3% | 97.6% | 98.3% | 102% | 110% | 93.1% | 73.4% | 68.2% | 99.2% | 107% | 101% | 89.1% | 99.2% | 97.6% | 101% | 93.6%
COc1cccc(Nc2ccnc3[nH]c4ccc([N+](=O)[O-])cc4c23)c1 | 76.9% | 19% | 53% | 60.1% | 33.5% | 60.7% | 45.5% | 48.9% | 57.4% | 34% | 31.4% | 24.3% | 21% | 37.4% | 42% | 48.2% | 38.7% | 24.2% | 52.2% | 65.7%
C#CCn1cnc2c(Nc3cccc(NC(=O)CCl)c3)ncnc21 | 43.6% | 13.2% | 34.4% | 18.4% | 54.6% | 35.3% | 59.7% | 45.4% | 28.4% | 24.4% | 23.4% | 26.9% | 33.2% | 58.7% | 19.1% | 28.6% | 31.4% | 19.7% | 24% | 39.5%
COc1cc(-c2nc3ccc(C)cc3[nH]2)ccc1OCC(=O)N=Nc1c(O)[nH]c2ccc(Cl)cc12 | 22.9% | -39.3% (active) | -26.9% (active) | -61.6% (active) | -40.7% (active) | 31.4% | -7.5% (active) | -80% (active) | 39.4% | 3.17% (active) | 58.8% | -27.6% (active) | -42.1% (active) | 3.43% (active) | -41.6% (active) | 11.1% | 56% | 19.9% | -96.8% (active) | 3.39% (active)
N=C(N)c1ccc(-c2ccc(-c3ccc(Cl)cc3Cl)s2)cc1F | -82.4% (active) | -22.6% (active) | -2.93% (active) | -79.5% (active) | 50.1% | 1.95% (active) | -79.5% (active) | -95.4% (active) | 18.6% | -15.1% (active) | -75.7% (active) | -29.4% (active) | 20.7% | -34.3% (active) | -52.1% (active) | -14.1% (active) | 50.8% | -54% (active) | -89.9% (active) | 83.7%
CN(C)Cc1ccc(C(=O)Nc2ccc3ncnc(Nc4ccc(Oc5cccc(F)c5)c(Cl)c4)c3c2)cc1 | 7.69% (active) | -39.3% (active) | -80.6% (active) | -73.9% (active) | -80.4% (active) | -31% (active) | -41.7% (active) | -90.1% (active) | -58.3% (active) | -69.3% (active) | -45.3% (active) | -35.4% (active) | 18.5% | -3.27% (active) | -28.1% (active) | 3.54% (active) | -82.6% (active) | -20.1% (active) | -96.2% (active) | -89.1% (active)
COc1ccc2c(O)c(/C=C3\N=Nc4ccccc43)oc2c1C[C@H]1CCNC[C@H]1F | 51.1% | 37.4% | 42.3% | 47.8% | 59.9% | 77.2% | 66.9% | 57.4% | 52.2% | 28.7% | 33.6% | 19.3% | 61.4% | 67.7% | 65.4% | 40.8% | 48.3% | 41.2% | 35% | 68.3%
